Results filed as inconclusive are left out. Calls of active or inactive are those of the source. Unless noted, calls come from the whole dose curve.

Test [1] can be described thus: qHTS for Inhibitors of the Functional Ribonucleoprotein Complex (vRNP) of Lassa (LASV) Arenavirus: LASV Primary Screen - GLuc reporter signal (AID 1347082; calls by dose curve; tested in HEK293 reporter line; note: nearly all actives have a fitted effect of over 60% in size; note: potency is the fitted concentration of half-maximal effect; for activity change, negative = inhibition: % is set by controls: 0 for no effect and ±100 for the full control effect). A general note: Quantitative high-throughput screening tests each substance at several concentrations.
A short description of test [2]: qHTS for Inhibitors of the Functional Ribonucleoprotein Complex (vRNP) of Lassa (LASV) Arenavirus: Viability assay - alamar blue signal for LASV Primary Screen (AID 1347083; calls by dose curve; tested in HEK293 reporter line; note: nearly all actives have a fitted effect of over 80% in size; note: potency is the fitted concentration of half-maximal effect).
The nature of test [3]: qHTS for Inhibitors of the Functional Ribonucleoprotein Complex (vRNP) of Lymphocytic Choriomeningitis Arenaviruses (LCMV): Viability assay - alamar blue signal for LCMV Primary Screen (AID 1347085; calls by dose curve; tested in HEK293 reporter line; note: nearly all actives have a fitted effect of over 80% in size; note: potency is the fitted concentration of half-maximal effect).
In test [4] the target is Nucleoprotein (Lymphocytic choriomeningitis virus (strain Armstrong)) (UniProt P09992). In words: qHTS for Inhibitors of the Functional Ribonucleoprotein Complex (vRNP) of Lymphocytic Choriomeningitis Arenaviruses (LCMV): LCMV Primary Screen - GLuc reporter signal (AID 1347086). For activity change, negative = inhibition: % is set by controls: 0 for no effect and ±100 for the full control effect. Note: nearly all actives have a fitted effect of over 70% in size. Note: potency is the fitted concentration of half-maximal effect.
Test [5] is described as follows: Cytotoxicity counterscreen for inhibitors of SARS-CoV-2 cell entry (AID 1645845). Note: nearly all actives have a fitted effect of over 50% in size. Note: potency is the fitted concentration of half-maximal effect. Summed up: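 HEK293-ACE2 cells (Expi293F stably expressing human ACE2) seeded overnight, then compound for 1 h plus 48 h at 37C. Viability as ATP content by luminescence; normalized to wells with cells and media-only wells.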
In general terms: A counterscreen serves to expose hits that act by an unwanted route or on another target.

Test [6] is described as follows: Primary qHTS to identify inhibitors of SARS-CoV-2 cell entry (AID 1645846). Note: nearly all actives have a fitted effect of over 45% in size. Note: potency is the fitted concentration of half-maximal effect. As to conditions: activity change, negative = inhibition: at 57.1 µM (top of the series) unless noted. The procedure, abridged: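 HEK293-ACE2 (Expi293F, stable hACE2), 1500 cells/well, o/n 37C; cpd 23 nL pin, 1 h; MLV-PP w/ SARS-CoV-2-S (Wuhan-Hu-1, Δ19 C-term); 48 h 37C; Bright-Glo luminescence; normalized vs S-PP and bald PP.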

Test [7] deals with Alpha-galactosidase (Coffea arabica) (UniProt Q42656). In words: Counterscreen for Glucocerebrosidase Inhibitors: qHTS Assay for Coffee Bean alpha-Galactosidase at pH 4.5 (AID 957; active = well fitted curve in the direction sought with a large enough effect; an effect the other way counts as inactive or inconclusive;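 note: plate controls were enzyme alone for no effect and no enzyme for full effect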). Summed up: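 Coffee bean enzyme (2 nM) with 80 uM 4-methylumbelliferyl alpha-D-galactopyranoside in 50 mM citric acid, 0.005% Tween-20, pH 4.5, 20 min at room temperature; compounds 0.7 nM–77 uM. Stopped at pH 10, fluorescence 365/440 nm; AC50 from Hill fits.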

The target is the same in test [8]. The test can be described thus: Counterscreen for Glucocerebrosidase Inhibitors: qHTS Assay for Coffee Bean alpha-Galactosidase at pH 5.9 (AID 998; active = well fitted curve in the direction sought with a large enough effect; an effect the other way counts as inactive or inconclusive;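 note: plate controls were uninhibited enzyme for no effect and no-enzyme basal signal for full effect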). Summed up: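 Green coffee bean enzyme (2 nM) with 4-methylumbelliferyl alpha-D-galactopyranoside (80 uM) in 50 mM citric acid, 0.005% Tween-20, pH 5.9, 20 min at room temperature; compounds 0.7 nM–77 uM. Stopped at pH 10, fluorescence Ex365/Em440; Hill-fit AC50.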

The nature of test [9]: Validation screen for inhibitors of Lassa infection (AID 463096). Note: % is set by controls: 0 for no effect and ±100 for the full control effect.
Test [10] can be described thus: Inducers of the Endoplasmic Reticulum Stress Response (ERSR) in human glioma: Validation (AID 504836; active = well fitted curve in the direction sought with a large enough effect; an effect the other way counts as inactive or inconclusive; note: 0% is about no effect). The procedure, abridged: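 Stably transfected U87-MG glioma cells carrying a GRP78-based luciferase sensor; 16 h compound incubation. Luminescence end-point read 10 min after Bright-Glo addition at room temperature.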

Sequence of Alpha-galactosidase (Coffea arabica) (Q42656 whole entry, looked up): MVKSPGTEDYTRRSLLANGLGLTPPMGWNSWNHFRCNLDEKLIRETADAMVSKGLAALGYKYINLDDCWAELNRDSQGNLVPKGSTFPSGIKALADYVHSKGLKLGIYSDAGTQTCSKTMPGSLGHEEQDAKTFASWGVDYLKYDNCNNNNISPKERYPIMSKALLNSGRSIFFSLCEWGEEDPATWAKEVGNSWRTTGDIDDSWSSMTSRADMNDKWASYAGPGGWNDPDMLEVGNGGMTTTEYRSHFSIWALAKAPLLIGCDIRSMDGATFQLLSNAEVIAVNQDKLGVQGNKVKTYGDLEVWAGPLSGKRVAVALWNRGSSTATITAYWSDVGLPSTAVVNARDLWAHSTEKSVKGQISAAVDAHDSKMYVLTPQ
Sequence of Nucleoprotein (Lymphocytic choriomeningitis virus (strain Armstrong)) (P09992 whole entry, looked up): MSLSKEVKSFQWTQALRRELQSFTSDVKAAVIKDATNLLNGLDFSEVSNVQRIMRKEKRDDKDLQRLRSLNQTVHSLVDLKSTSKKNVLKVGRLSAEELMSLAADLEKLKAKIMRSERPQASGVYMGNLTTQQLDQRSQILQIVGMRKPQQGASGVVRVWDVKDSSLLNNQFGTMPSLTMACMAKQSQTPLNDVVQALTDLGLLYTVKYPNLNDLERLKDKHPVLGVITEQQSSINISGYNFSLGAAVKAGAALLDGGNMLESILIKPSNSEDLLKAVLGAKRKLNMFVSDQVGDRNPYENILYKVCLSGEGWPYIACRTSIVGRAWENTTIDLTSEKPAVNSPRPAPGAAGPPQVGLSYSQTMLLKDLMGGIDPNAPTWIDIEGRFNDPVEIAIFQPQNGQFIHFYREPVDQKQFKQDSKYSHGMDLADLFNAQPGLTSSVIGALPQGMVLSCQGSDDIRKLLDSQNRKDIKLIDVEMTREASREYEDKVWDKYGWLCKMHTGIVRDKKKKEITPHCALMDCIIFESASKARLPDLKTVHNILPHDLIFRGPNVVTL

For the compound `Cc1cncc2cccc(S(=O)(=O)N3CCCN(C(=O)CN)C[C@@H]3C)c12`, the Potency result in test [1], in test [2], in [3], in test [4] and in test [5] was “inactive” throughout. Besides, in [6], the activity change, negative = inhibition is -30.7%.

In the case of `CN1CC(=O)NC1=NC(=O)Nc1cccc(Cl)c1`, the Potency result in [1], in test [2], in [3], in [4] and in test [5] was “inactive” each time. The activity change, negative = inhibition in test [6] was -1.73%.

As to `Oc1cc2c(cc1O)C1c3ccc(O)c(O)c3OCC1(O)C2` (configuration not stated), the Potency entry in [1], in test [2], in test [3], in [4] and in test [5] was “inactive” each time. Further, in [6], the activity change, negative = inhibition is -5.64%.

Consider `COc1ccc(-c2ccc3ncc4c(c3c2)n(-c2ccc(N3CCNCC3)c(C(F)(F)F)c2)c(=O)n4C)cn1`, for which the Potency in [1] is 2.2 nM (active); in [5], 4470 nM (active); in test [6], 3160 nM (active). The Potency entry in test [2], in test [3] and in test [4] was “inactive” each time.

Take `O=C1CN2Cc3c(ccc(Cl)c3Cl)N=C2N1`: the Potency entry in test [1], in test [2], in test [3], in test [4], in test [5] and in test [6] was “inactive” in each case.

`Cc1cc(N2CCOCC2)cc2[nH]c(-c3c(NC[C@@H](O)c4cccc(Cl)c4)cc[nH]c3=O)nc12`: the Potency in [1] is 3850 nM (active); in test [2], 769 nM (active); in test [3] it was 863 nM (active); in [4], 1530 nM (active). The Potency entry in test [5] is “inactive”. Further, the activity change, negative = inhibition in [6] was -9.29%.

As for `CC(=O)NC(CS)C(=O)O` (configuration not stated), the Potency entry in test [1], in [2], in test [3], in test [4] and in [5] was “inactive” in each case. In addition, in test [6], the activity change, negative = inhibition was -1.31%.

Take `C[C@H](CCC(=O)O)[C@H]1CCC2C3C[C@H](O)[C@@H]4C[C@H](O)CC[C@]4(C)C3CC[C@@]21C` (some centres not stated): the Potency entry in test [1], in [2], in test [3], in [4] and in test [5] was “inactive” in each case. Further, the activity change, negative = inhibition in test [6] was -10.6%.

Take `CCCCCNC(=O)N1CCC(CN(Cc2ccc(Cl)cc2)Cc2ccc([N+](=O)[O-])s2)C1` (configuration not stated): the Potency entry in test [1], in test [2], in [3], in test [4] and in test [5] was “inactive” each time. In addition, the activity change, negative = inhibition in test [6] was -21.9%.

On to `C=C[C@@H]1CN2CCC1C[C@H]2[C@H](O)c1ccnc2ccc(OC)cc12` (some centres not stated), for which the Potency result in test [1], in [2], in test [3], in test [4] and in [5] was “inactive” each time. Also, the activity change, negative = inhibition in test [6] is -48.9%.

Consider `O=C(NC[C@H](O)CO)c1ccncc1Nc1ccc(I)cc1F`, for which the Potency result in [1], in test [2], in test [3], in test [4], in [5] and in test [6] was “inactive” throughout.

On to `O=S(=O)(O)CCSSCCS(=O)(=O)O`, for which the Potency entry in test [1], in test [2], in [3], in [4], in [5] and in [6] was “inactive” in each case.

In the case of `Cc1cn2cc(C(=O)N(C)CCO)cc(N[C@@H]3CCOc4cccc(C)c43)c2n1`, the Potency entry in [1], in test [2], in test [3], in test [4], in [5] and in test [6] was “inactive” throughout.

As for `C[C@@H]1CC[C@@]2(OC1)OC1CC3C4CC=C5CC(O)CCC5(C)C4CCC3(C)C1[C@@H]2C` (some centres not stated), the Potency entry in test [1], in test [2], in test [3], in test [4] and in test [5] was “inactive” in each case. The activity change, negative = inhibition in [6] was -1.34%.

Consider `CC(C)Nc1cc(C(F)(F)F)cc2nc(NC(=O)c3cccnc3)nn12`, for which the Potency result in [1], in [2], in test [3], in test [4] and in [5] was “inactive” throughout. Also, the activity change, negative = inhibition in test [6] is -4.48%.

Consider `NCCCCNCCCN`, for which the result in test [7], in [8] and in test [10] was inactive. The Potency entry in test [9], in [1], in test [2], in test [3], in [4] and in test [5] was “inactive” each time.

For `CCC(C)N(C)C(=O)c1cc2ccccc2c(-c2ccccc2Cl)n1` (configuration not stated), the Potency result in test [9], in test [1], in [2], in [3], in test [4] and in [5] was “inactive” throughout. Further, in test [10], the compound was classed as inactive. In test [6], the activity change, negative = inhibition was determined as 4.18%.

Take `NC(=O)c1ccc2[nH]ccc2c1`: in test [10], the compound was called inactive. Also, the Potency entry in [1], in test [2], in test [3], in [4] and in test [5] was “inactive” throughout.

With `O=c1c(O)c(-c2ccc(O)cc2O)oc2cc(O)cc(O)c12`, the compound was classed as inactive in test [8] and in test [10]. The Potency result in test [1], in test [2], in test [3], in test [4] and in [5] was “inactive” in each case. Further, in [6], the activity change, negative = inhibition turned out to be 0.962%.

Consider `O=c1cc(-c2ccccc2)oc2cc(O)cc(O)c12`, for which the Potency entry in [1], in test [2], in test [3], in test [4], in test [5] and in test [6] was “inactive” in each case.

The values are drawn from PubChem BioAssay (NCATS).
